Source: PubChem
Most compounds without a hit are left out; they make up all but 2.5% or so of the library.
MBD2 inh: blocks human MBD2 binding to methylated DNA | Q9UBB5 | TR-FRET, MBD2 binding to methylated oligonucleotide | inhibition, % at 4.4 µM | 370,000 tested, 0.31% active; in the data active means inhibition above about 13%
Target sequence (Q9UBB5 whole entry, looked up): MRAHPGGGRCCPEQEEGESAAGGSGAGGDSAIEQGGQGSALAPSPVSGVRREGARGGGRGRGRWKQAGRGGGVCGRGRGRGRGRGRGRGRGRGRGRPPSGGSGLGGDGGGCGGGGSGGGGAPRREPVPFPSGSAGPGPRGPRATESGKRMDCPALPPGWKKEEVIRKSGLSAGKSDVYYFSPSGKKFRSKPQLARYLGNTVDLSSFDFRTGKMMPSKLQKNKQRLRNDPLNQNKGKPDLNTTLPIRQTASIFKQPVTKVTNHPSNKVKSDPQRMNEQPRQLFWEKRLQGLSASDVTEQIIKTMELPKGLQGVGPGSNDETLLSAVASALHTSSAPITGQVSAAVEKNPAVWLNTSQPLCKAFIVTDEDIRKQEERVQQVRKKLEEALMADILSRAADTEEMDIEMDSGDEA
UHRF1 binding: human UHRF1 methylated DNA binding inhibitors; Q96T88; UHRF1 binding to methylated oligo, TR-FRET; inhibition, % at 4.4 µM; 370,000 tested, 0.75% active; in the data active means inhibition above about 21%;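 further: UHRF1 SRA domain binding a hemimethylated CpG hairpin DNA probe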
PRMT1 FP inh: blocks human protein arginine methyltransferase 1. inhibition, % at 2.79 µM. recombinant PRMT1, activity-based probe fluorescence polarization. 370,000 tested, 1.3% active. Q99873;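 active means inhibition above about 21% made by adding two undisclosed values, limit read from the data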
LEDGF integ inh: blocks HIV-1 LEDGF/p75-dependent DNA integration; TR-FRET IN-LEDGF/p75 DNA integration, Eu/Cy5; inhibition, % at 3.7 µM; 370,000 tested, 0.64% active; AID 743269;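 active means inhibition above the screen-wide mean plus 3 SD, cut at about 13% in these data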;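 further: signal is the Cy5 over europium emission ratio at 671 and 618 nm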
IN multimer up: counter-screen for LEDGF/p75 integration inhibitors: HIV-1 integrase multimerization activators | 2,000 tested, 17% active | activation, % at 7.7 µM | shares compounds with LEDGF integ inh | TR-FRET HIV-1 integrase multimerization, biochemical; in the data active means activation above about 8.9%
TRFRET interf: TR-FRET optical interference, LEDGF/p75 integration counter-screen. TR-FRET optical interference counterscreen, HIV-1 IN multimerization. inhibition, % at 7.7 µM. 2,000 tested, under 10 active. shares compounds with LEDGF integ inh;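 active means inhibition above the mean over all tested compounds plus 3 SD, which no compound reached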
LEDGF integ conf: LEDGF/p75-dependent HIV-1 integration inhibition, confirmation; shares compounds with LEDGF integ inh; TR-FRET LEDGF/p75-dependent HIV-1 integration, biochemical; inhibition, % at 3.7 µM; 2,000 tested, 36% active; AID 1053136; in the data active means inhibition above about 14%
Numbers stand for hits; n = inactive; x = not tested or not shown.

SMILES	MBD2 inh	UHRF1 binding	PRMT1 FP inh	LEDGF integ inh	IN multimer up	TRFRET interf	LEDGF integ conf
O=C1C2C3C=CC(CC3)C2C(=O)N1/N=C/c1ccc(O)c(O)c1 (configuration not stated)	n	n	n	n	x	x	x
CCCc1cc(=O)[nH]c(SCC(=O)NC(=O)OCC)n1	n	n	n	25	n	n	n
CC1C(=O)c2ccccc2CC1C(=O)O (configuration not stated)	n	n	n	n	x	x	x
Cc1cccc(NC(=O)CSc2nc(N)cc(N)n2)c1	n	n	n	n	x	x	x
COCCCNc1nc(SCc2ccccc2)nc2sc3c(c12)CCC3	n	n	n	13.9	n	n	n
COc1cc(C)cc(C(=O)O)c1C1=C(O)c2cccc(O)c2C(=O)C1=O	n	23	n	18	13	n	19
COc1ccccc1N1CCN(Cc2nc(N)nc(Nc3ccc(C)c(Cl)c3)n2)CC1	n	n	n	13	n	n	n
COc1cccc(NC(=O)CCC(=O)Nc2cccc(OC)c2)c1	n	n	n	n	x	x	x
O=C(CCc1ccccc1)Oc1ccccc1[N+](=O)[O-]	n	n	n	n	x	x	x
CC(=O)Nc1ccc(S(=O)(=O)Nc2nc3ccccc3nc2Nc2ccc(C(=O)O)c(O)c2)cc1	n	26	n	26	23	n	29
COc1ccccc1Cc1c(-c2ccc(C#N)cc2)nc2ccc(Br)cn12	n	n	n	n	x	x	x
Cc1ccc(-c2nc3sc(C(N)=O)c(N)c3c3c2CCCC3)cc1	n	n	n	n	x	x	x
CCC1CCCCN1C(=O)COC(=O)COc1ccc(Br)cc1 (configuration not stated)	n	n	n	n	x	x	x
Cc1no[n+]([O-])c1COc1cccc(/C=N/Nc2nncn2N)c1	n	n	n	58	n	n	n
Cc1nnc(N/N=C/c2ccc(-c3ccccc3F)o2)n1N	n	n	n	44	n	n	n
Cc1cc(C=O)c(C)n1-c1ccc(Cl)c(C(=O)O)c1	n	47	n	21	n	n	21
CC(OC(=O)C1=COCCO1)C(=O)NC1CCCC(C)C1C (configuration not stated)	n	n	n	n	x	x	x
COc1ccccc1NC(=O)NCC1(N(C)C)CCCCC1	n	n	n	n	x	x	x
CC(C)C[C@H]1CNC(=O)C(=O)N1C[C@H](Cc1ccc(O)cc1)NC(=O)Cc1ccccc1	n	n	n	75	n	n	n
Brc1ccc(C2=Nc3cccc4cccc(c34)N2)o1	n	n	n	42	n	n	n
CCOC(=O)CNC(=O)CSc1nc2ccccc2c(=O)n1-c1ccc(Cl)cc1	n	n	n	n	x	x	x
NC1=C(Cl)C(=O)c2ccc(S(N)(=O)=O)cc2C1=O	n	n	n	29	12	n	76
CC1(C(=O)Nc2cccc(Oc3ccccc3)c2)CCN1C1Cc2ccccc2C1 (configuration not stated)	n	n	n	n	x	x	x
C/C=C(\C)CN1CCN(c2ccccc2)CC1	n	n	n	27	n	n	n
Cc1ccccc1N1CCN(CCCCN2C(=O)C3CCCN3C2=O)CC1 (configuration not stated)	n	n	n	n	x	x	x
SMILES	MBD2 inh	UHRF1 binding	PRMT1 FP inh	LEDGF integ inh	IN multimer up	TRFRET interf	LEDGF integ conf
O=C1NC(=O)C(c2ccccc2[N+](=O)[O-])=C1Nc1ccc(O)c(Cl)c1	n	n	n	26	n	n	n
C[C@@H]1CN([C@H](C)CO)S(=O)(=O)c2ccc(C#Cc3ccccc3)cc2O[C@@H]1CN(C)C(=O)CN(C)C	n	n	n	n	x	x	x
CC(C)NC(=O)CCCn1cc([N+](=O)[O-])cn1	n	n	n	n	x	x	x
COc1cccc(NC(=O)N(C)C[C@@H]2OCc3cnnn3CCCC(=O)N([C@@H](C)CO)C[C@H]2C)c1	n	n	n	n	x	x	x
CN1CCC(C)(C(=O)Nc2cccc(Oc3ccccc3)c2)C1 (configuration not stated)	n	n	n	n	x	x	x
Cc1ccc(S(=O)(=O)Nc2cccc(C(=O)NCc3ccccn3)c2)cc1F	n	n	n	n	x	x	x
O=C(C1CCOCC1)N1CCCC(N2CCN(c3ccc(F)cc3)CC2)C1 (configuration not stated)	n	n	n	n	x	x	x
COc1ccc(OC)c(S(=O)(=O)Nc2ccc(O)c3ccccc23)c1	n	n	n	23	n	n	n
O=c1cc(C(F)(F)F)nc(-n2[nH]c3c(c2=O)CCCC3)[nH]1	n	n	n	17	n	n	n
CC1=NN(c2ccccc2)C(=O)/C1=C/c1cccc(C)c1	n	n	n	16	n	n	n
CN=c1scc(-c2ccccc2F)n1/N=C/c1ccc(O)c(O)c1O	n	n	n	22	n	n	28
COc1ccc(-c2cc3ncc(C(C)=O)c(C)n3n2)cc1	n	n	n	25	n	n	n
COc1ccc(C(=O)NCc2cccnc2)cc1C(=O)NCc1cccnc1	n	n	n	n	x	x	x
CN(CCOC(=O)/C=C/c1ccco1)Cc1ccccc1	n	26	n	23	n	n	38
CN1CCC/C1=C/C=C1\SC(=S)NC1=O	n	n	n	17.6	17.0	n	n
O=C(COC(=O)/C=C/c1ccc(Cl)cc1)NC1CCCCCC1	n	n	n	n	x	x	x
Cc1nn(C)c(C)c1/C=N/NC(=O)CCn1cc([N+](=O)[O-])cn1	n	n	n	15	n	n	n
CCN(c1ccccc1)S(=O)(=O)c1cc(OC)ccc1OC	n	n	n	52.2	n	n	n
CC(C)N1CC(C(=O)Nc2ccc(Cl)c([N+](=O)[O-])c2)CC1=O (configuration not stated)	n	n	n	n	x	x	x
COc1ccc(-c2csc(C(C)(O)c3cccc(OC)c3)n2)cc1 (configuration not stated)	n	n	n	22	n	n	n
O=C1OC(c2cccs2)=N/C1=C/c1ccc(-c2cccc(C(=O)O)c2)o1	n	44	n	29	9.5	n	15
CCc1cc(-c2nnn(CCC3COCCO3)c2CC)cc(CC)c1-c1cn(CCc2c[nH]c3ccccc23)nn1 (configuration not stated)	n	n	n	n	x	x	x
C#CCN1C=CC(=O)[C@@H](O)[C@H]1c1ccccc1Br	n	n	n	n	x	x	x
